Assay results from article PMC11006913.
Positions count from the first letter of the chain named.

Target: T1, PAX4 (Homo sapiens, UniProt O43316 9-242, R200K)
T1 sequence: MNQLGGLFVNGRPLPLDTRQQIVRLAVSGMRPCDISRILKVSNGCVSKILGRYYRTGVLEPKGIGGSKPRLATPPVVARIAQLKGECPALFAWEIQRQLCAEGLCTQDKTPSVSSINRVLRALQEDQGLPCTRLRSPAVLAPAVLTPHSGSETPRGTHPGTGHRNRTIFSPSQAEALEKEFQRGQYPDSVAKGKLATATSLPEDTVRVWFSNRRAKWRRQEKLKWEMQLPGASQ
Experiment: PBM; 200 nM protein, PBS
Conditions: dsDNA, one strand shown

Sequence | binding signal
TATTTTAA | 11 upbm affinity estimate (log intensity, higher = more binding, comparable within an allelic series)
CGCGCGCC | 9.3 upbm affinity estimate (log intensity, higher = more binding, comparable within an allelic series)
CTAATTCA | 11.7 upbm affinity estimate (log intensity, higher = more binding, comparable within an allelic series)
ATTACCCG | 10.6 upbm affinity estimate (log intensity, higher = more binding, comparable within an allelic series)
CTCGCCTC | 9.23 upbm affinity estimate (log intensity, higher = more binding, comparable within an allelic series)
CCGAAGCC | 9.25 upbm affinity estimate (log intensity, higher = more binding, comparable within an allelic series)
AAATTAAG | 11.5 upbm affinity estimate (log intensity, higher = more binding, comparable within an allelic series)
TGGGCCCA | 9.53 upbm affinity estimate (log intensity, higher = more binding, comparable within an allelic series)
CCAGCGCC | 9.19 upbm affinity estimate (log intensity, higher = more binding, comparable within an allelic series)
TAGTATAA | 10.7 upbm affinity estimate (log intensity, higher = more binding, comparable within an allelic series)
GAATTAAC | 11.6 upbm affinity estimate (log intensity, higher = more binding, comparable within an allelic series)
CGTATTAA | 11.8 upbm affinity estimate (log intensity, higher = more binding, comparable within an allelic series)
CGCCCGGC | 9.26 upbm affinity estimate (log intensity, higher = more binding, comparable within an allelic series)
GGAAGCCC | 9.27 upbm affinity estimate (log intensity, higher = more binding, comparable within an allelic series)
GCGAATTA | 11.6 upbm affinity estimate (log intensity, higher = more binding, comparable within an allelic series)
GGGCGCGA | 9.18 upbm affinity estimate (log intensity, higher = more binding, comparable within an allelic series)
AATGCGAT | 10.8 upbm affinity estimate (log intensity, higher = more binding, comparable within an allelic series)
AAGCGCTT | 9.65 upbm affinity estimate (log intensity, higher = more binding, comparable within an allelic series)

Sequence | binding signal
CGGGCCAC | 9.16 upbm affinity estimate (log intensity, higher = more binding, comparable within an allelic series)
CGGCCGGC | 9.17 upbm affinity estimate (log intensity, higher = more binding, comparable within an allelic series)
CTTCGTTC | 9.33 upbm affinity estimate (log intensity, higher = more binding, comparable within an allelic series)
CGTATTAG | 11.8 upbm affinity estimate (log intensity, higher = more binding, comparable within an allelic series)
ATTTAGAG | 10.6 upbm affinity estimate (log intensity, higher = more binding, comparable within an allelic series)
AGCTGCCG | 9.44 upbm affinity estimate (log intensity, higher = more binding, comparable within an allelic series)
ATAATGCG | 11.6 upbm affinity estimate (log intensity, higher = more binding, comparable within an allelic series)
ACCGGGGC | 9.07 upbm affinity estimate (log intensity, higher = more binding, comparable within an allelic series)
AGTGTTAG | 10.5 upbm affinity estimate (log intensity, higher = more binding, comparable within an allelic series)
ACGTATTA | 11.7 upbm affinity estimate (log intensity, higher = more binding, comparable within an allelic series)
ATGAATTA | 11.7 upbm affinity estimate (log intensity, higher = more binding, comparable within an allelic series)
TGTATTAA | 11.7 upbm affinity estimate (log intensity, higher = more binding, comparable within an allelic series)
CCCGCGCG | 9.26 upbm affinity estimate (log intensity, higher = more binding, comparable within an allelic series)
TAACTCAA | 10.6 upbm affinity estimate (log intensity, higher = more binding, comparable within an allelic series)
ACGAATTA | 11.6 upbm affinity estimate (log intensity, higher = more binding, comparable within an allelic series)
CTGAGCGC | 9.25 upbm affinity estimate (log intensity, higher = more binding, comparable within an allelic series)
GGAAAATA | 10.5 upbm affinity estimate (log intensity, higher = more binding, comparable within an allelic series)
ATACATAT | 10.7 upbm affinity estimate (log intensity, higher = more binding, comparable within an allelic series)

Target: PRRX1 (Homo sapiens, UniProt P54821 80-166, F113S)
Experiment: PBM; 200 nM protein, PBS
Conditions: dsDNA, one strand shown

Sequence of PRRX1 (P54821 80-166 F113S): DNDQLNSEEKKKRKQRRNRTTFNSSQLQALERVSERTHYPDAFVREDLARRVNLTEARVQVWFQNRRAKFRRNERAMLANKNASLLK

Sequence | binding signal
AATTATAC | 11.1 upbm affinity estimate (log intensity, higher = more binding, comparable within an allelic series)
ATTGATTA | 11.1 upbm affinity estimate (log intensity, higher = more binding, comparable within an allelic series)
ATAATTTA | 11.2 upbm affinity estimate (log intensity, higher = more binding, comparable within an allelic series)
AGCCTGAG | 9.28 upbm affinity estimate (log intensity, higher = more binding, comparable within an allelic series)

Target: T2, PAX4 (Homo sapiens, UniProt O43316 9-242)
T2 sequence: T1 sequence with K192R
Experiment: PBM; 200 nM protein, PBS
Conditions: dsDNA, one strand shown

Sequence | binding signal
TATTTTAA | 11.2 upbm affinity estimate (log intensity, higher = more binding, comparable within an allelic series)
CGCGCGCC | 9.28 upbm affinity estimate (log intensity, higher = more binding, comparable within an allelic series)
CTAATTCA | 12.2 upbm affinity estimate (log intensity, higher = more binding, comparable within an allelic series)
ATTACCCG | 11 upbm affinity estimate (log intensity, higher = more binding, comparable within an allelic series)
CTCGCCTC | 9.21 upbm affinity estimate (log intensity, higher = more binding, comparable within an allelic series)
CCGAAGCC | 9.26 upbm affinity estimate (log intensity, higher = more binding, comparable within an allelic series)
AAATTAAG | 12.1 upbm affinity estimate (log intensity, higher = more binding, comparable within an allelic series)
TGGGCCCA | 9.41 upbm affinity estimate (log intensity, higher = more binding, comparable within an allelic series)
CCAGCGCC | 9.3 upbm affinity estimate (log intensity, higher = more binding, comparable within an allelic series)
TAGTATAA | 10.8 upbm affinity estimate (log intensity, higher = more binding, comparable within an allelic series)
GAATTAAC | 12.2 upbm affinity estimate (log intensity, higher = more binding, comparable within an allelic series)
CGTATTAA | 12.2 upbm affinity estimate (log intensity, higher = more binding, comparable within an allelic series)
CGCCCGGC | 9.23 upbm affinity estimate (log intensity, higher = more binding, comparable within an allelic series)
GGAAGCCC | 9.25 upbm affinity estimate (log intensity, higher = more binding, comparable within an allelic series)
GCGAATTA | 12.1 upbm affinity estimate (log intensity, higher = more binding, comparable within an allelic series)
GGGCGCGA | 9.18 upbm affinity estimate (log intensity, higher = more binding, comparable within an allelic series)
AATGCGAT | 11 upbm affinity estimate (log intensity, higher = more binding, comparable within an allelic series)

Sequence | binding signal
AAGCGCTT | 9.81 upbm affinity estimate (log intensity, higher = more binding, comparable within an allelic series)
CGGGCCAC | 9.26 upbm affinity estimate (log intensity, higher = more binding, comparable within an allelic series)
CGGCCGGC | 9.29 upbm affinity estimate (log intensity, higher = more binding, comparable within an allelic series)
CTTCGTTC | 9.37 upbm affinity estimate (log intensity, higher = more binding, comparable within an allelic series)
CGTATTAG | 12.3 upbm affinity estimate (log intensity, higher = more binding, comparable within an allelic series)
ATTTAGAG | 10.7 upbm affinity estimate (log intensity, higher = more binding, comparable within an allelic series)
AGCTGCCG | 9.42 upbm affinity estimate (log intensity, higher = more binding, comparable within an allelic series)
ACCGGGGC | 9.11 upbm affinity estimate (log intensity, higher = more binding, comparable within an allelic series)
AGTGTTAG | 10.6 upbm affinity estimate (log intensity, higher = more binding, comparable within an allelic series)
ATGAATTA | 12.2 upbm affinity estimate (log intensity, higher = more binding, comparable within an allelic series)
CCCGCGCG | 9.11 upbm affinity estimate (log intensity, higher = more binding, comparable within an allelic series)
TAACTCAA | 10.7 upbm affinity estimate (log intensity, higher = more binding, comparable within an allelic series)
ACGAATTA | 12.1 upbm affinity estimate (log intensity, higher = more binding, comparable within an allelic series)
CTGAGCGC | 9.2 upbm affinity estimate (log intensity, higher = more binding, comparable within an allelic series)
GGAAAATA | 10.7 upbm affinity estimate (log intensity, higher = more binding, comparable within an allelic series)
ATACATAT | 10.7 upbm affinity estimate (log intensity, higher = more binding, comparable within an allelic series)

Target: HOXB6 (Homo sapiens, UniProt P17509 132-218, K202E)
Experiment: PBM; 200 nM protein, PBS
Conditions: dsDNA, one strand shown

Sequence of HOXB6 (P17509 132-218 K202E): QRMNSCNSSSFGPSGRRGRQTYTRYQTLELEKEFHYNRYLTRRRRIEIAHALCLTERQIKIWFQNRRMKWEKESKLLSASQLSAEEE

Sequence | binding signal
AATTATAC | 9.99 upbm affinity estimate (log intensity, higher = more binding, comparable within an allelic series)
ATAATTTA | 10 upbm affinity estimate (log intensity, higher = more binding, comparable within an allelic series)
AGCCTGAG | 8.98 upbm affinity estimate (log intensity, higher = more binding, comparable within an allelic series)

Target: T3, PAX4 (Homo sapiens, UniProt O43316 9-242, R200Q)
T3 sequence: T1 sequence with K192Q
Experiment: PBM; 200 nM protein, PBS
Conditions: dsDNA, one strand shown

Sequence | binding signal
TATTTTAA | 11 upbm affinity estimate (log intensity, higher = more binding, comparable within an allelic series)
CGCGCGCC | 9.36 upbm affinity estimate (log intensity, higher = more binding, comparable within an allelic series)
CTAATTCA | 11.6 upbm affinity estimate (log intensity, higher = more binding, comparable within an allelic series)
CTCGCCTC | 9.24 upbm affinity estimate (log intensity, higher = more binding, comparable within an allelic series)
CCGAAGCC | 9.27 upbm affinity estimate (log intensity, higher = more binding, comparable within an allelic series)
AAATTAAG | 11.8 upbm affinity estimate (log intensity, higher = more binding, comparable within an allelic series)
TGGGCCCA | 9.57 upbm affinity estimate (log intensity, higher = more binding, comparable within an allelic series)
CCAGCGCC | 9.31 upbm affinity estimate (log intensity, higher = more binding, comparable within an allelic series)
TAGTATAA | 10.8 upbm affinity estimate (log intensity, higher = more binding, comparable within an allelic series)
GAATTAAC | 11.9 upbm affinity estimate (log intensity, higher = more binding, comparable within an allelic series)
CGTATTAA | 11.5 upbm affinity estimate (log intensity, higher = more binding, comparable within an allelic series)
CGCCCGGC | 9.1 upbm affinity estimate (log intensity, higher = more binding, comparable within an allelic series)
GGAAGCCC | 9.38 upbm affinity estimate (log intensity, higher = more binding, comparable within an allelic series)
GCGAATTA | 11.5 upbm affinity estimate (log intensity, higher = more binding, comparable within an allelic series)
GGGCGCGA | 9.16 upbm affinity estimate (log intensity, higher = more binding, comparable within an allelic series)
AAGCGCTT | 9.56 upbm affinity estimate (log intensity, higher = more binding, comparable within an allelic series)
CGGGCCAC | 9.31 upbm affinity estimate (log intensity, higher = more binding, comparable within an allelic series)
CGGCCGGC | 9.07 upbm affinity estimate (log intensity, higher = more binding, comparable within an allelic series)
CTTCGTTC | 9.51 upbm affinity estimate (log intensity, higher = more binding, comparable within an allelic series)
CGTATTAG | 11.4 upbm affinity estimate (log intensity, higher = more binding, comparable within an allelic series)
ATTTAGAG | 10.6 upbm affinity estimate (log intensity, higher = more binding, comparable within an allelic series)
AGCTGCCG | 9.33 upbm affinity estimate (log intensity, higher = more binding, comparable within an allelic series)
ACCGGGGC | 9.2 upbm affinity estimate (log intensity, higher = more binding, comparable within an allelic series)
ATGAATTA | 11.8 upbm affinity estimate (log intensity, higher = more binding, comparable within an allelic series)
CCCGCGCG | 9.18 upbm affinity estimate (log intensity, higher = more binding, comparable within an allelic series)
